# Inconclusive results are not listed. Where a call stands in place of a potency, no number is given. More than one record can exist for a structure, and the calls need not agree. Activity calls are given as the source filed them. Calls follow the shape of the dose curve; as a rule, active = well fitted inhibition curve with a large enough effect; inconclusive = small, poorly fitted or top-dose-only effect; inactive = flat fitted curve, though single readings scatter.
# Assay: qHTS for Inhibitors of Plasmodium falciparum (7G8) proliferation (AID 504316); also: nearly all actives have a fitted effect of over 65% in size
# Settings: P. falciparum 7G8 in erythrocytes, SYBR Green DNA, 72 h; series mostly up to 6.7 µM
# Method in brief: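 Parasite growth measured as SYBR Green DNA fluorescence (ex 485, em 535 nm) after overnight lysis following 72 h culture at 37 °C, 0.3% parasitemia, 2.5% hematocrit. Values normalized against DMSO and 0.29 uM artemisinin controls, with plate-stack correction.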
# Potency is read from the fitted curve at half-maximal effect.
row,Structure (SMILES),Potency
1,C(#C[C@@H]1C=C[C@H]2OC(c3ccccc3)OC[C@H]2O1)c1ccccc1 (some centres undefined),inactive
2,COC(=O)N[C@@H](CCc1ccccc1)[C@]1(C(=O)OC)CCCC1=O,inactive
3,COC(=O)C1=C(C(=O)OC)[C@@H]2N(C)c3ccccc3[C@@]23CCC(=O)N(CC(C)C)C3=N1,inactive
4,C[C@H]1CCCC(=O)N[C@@H](c2ccccc2)[C@@H](C)CCCC(=O)N[C@@H]1c1ccccc1,inactive
5,COc1ccc(-c2nc3c(c4c2C[C@H](c2ccccc2)OC4)CN(C(=O)N[C@@H](C)c2ccccc2)CC3)c(C)c1,1.69 µM (active)
6,COCn1c2ccccc2c2nnc(C(=O)O)nc21,inactive
7,CCN1C(=O)[C@@H]2[C@H]3[C@H](O)[C@H](O)CC(=NOCC[C@@H]4C=C[C@H](OC(C)=O)[C@@H](COC(C)=O)O4)[C@@H]3CC[C@H]2C1=O,inactive
8,COC(=O)[C@H](Cc1ccccc1)NC(=O)O[C@@H]1C(=O)c2cc(Br)ccc2O[C@H]1c1ccc2c(c1)OCO2,inactive
9,COC(=O)[C@H](COC(C)(C)C)NC(=O)O[C@@H]1C(=O)c2cc(Br)ccc2O[C@H]1c1ccc2c(c1)OCO2,inactive
10,C=C(C)C(=O)C=Cc1ccc(Br)cc1,inactive
11,COc1ccc(-c2nc(-c3ccccc3)c(NC(C)(C)C)o2)cc1,1.51 µM (active) and inactive
12,CCOC(=O)CCN1C(=O)[C@@H]2[C@H]3[C@H](O)[C@H](O)CC(=NNC(=O)OCc4ccccc4)[C@H]3CC[C@H]2C1=O,inactive
13,COC(=O)CC=C[C@@H](C)[C@H](NC(=O)OCC(Cl)(Cl)Cl)c1cccc(OC)c1,inactive
14,COC(=O)C12CC3(CCC4C5C(C(OCc6ccccc6)C41)C52)OCCO3 (centres undefined),inactive
15,CCN1C(=NCCc2cccnc2)NC(CCc2ccccc2)C(C(=O)OC)=C1C (centres undefined),inactive
16,COC(=O)C1=C(C)N(CCC(C)O[Si](C)(C)C(C)(C)C)C(=O)N(C(C)=O)C1c1ccccc1 (centres undefined),inactive
17,C=CCOC(=O)NC(c1ccc(F)c(F)c1)S(=O)(=O)c1ccc(Cl)cc1 (centres undefined),inactive
18,CCOC(=O)OC[C@H]1O[C@H](C#Cc2ccc(C)cc2C)C=C[C@H]1OC(=O)OCC,inactive
19,CCN(CC)CCCN=C1NC(c2cccc(C(F)(F)F)c2)C(C(=O)OC)=C(C)N1CC (centres undefined),inactive
